# Laboratory results reported in article PMC5540273 (PLoS ONE, 2017).
# What was measured:
# Details in all cases: concentration: 1 μM, replicates: in singlicate; n = 1
# GRK4 = test system: GRK4
# GRK7 = test system: GRK7
# GSK3A = test system: GSK3A
# GSK3B = test system: GSK3B
# HASPIN = test system: T1, HASPIN
# T1 construct: gene GSG2
# HCK = test system: HCK
# HIPK1 = test system: HIPK1
# HIPK2 = test system: HIPK2
# HIPK3 = test system: HIPK3
# HIPK4 = test system: HIPK4
# HPK1 = test system: HPK1
# HUNK = test system: HUNK
# ICK = test system: ICK
# IGF1R = test system: IGF1R
# IKK-alpha = test system: T2, IKK-alpha
# T2 construct: gene CHUK
# IKK-beta = test system: T3, IKK-beta
# T3 construct: gene IKBKB
# IKK-epsilon = test system: T4, IKK-epsilon
# T4 construct: gene IKBKE
# INSRR = test system: INSRR
# INSR = test system: INSR
# IRAK1 = test system: IRAK1
# 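Further: KINOMEscan kinase panel screen.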
Structure (SMILES),%Inh (GRK4),%Inh (GRK7),%Inh (GSK3A),%Inh (GSK3B),%Inh (HASPIN),%Inh (HCK),%Inh (HIPK1),%Inh (HIPK2),%Inh (HIPK3),%Inh (HIPK4),%Inh (HPK1),%Inh (HUNK),%Inh (ICK),%Inh (IGF1R),%Inh (IKK-alpha),%Inh (IKK-beta),%Inh (IKK-epsilon),%Inh (INSRR),%Inh (INSR),%Inh (IRAK1)
COc1ccc(Nc2nccc(N3CCC(NC(=O)Nc4cccc(C(C)=O)c4)C3)n2)cc1 (centres unmarked) [GSK1379731],0%,0%,22%,7%,17%,0%,0%,0%,1%,0%,40%,3%,0%,0%,9%,1%,0%,0%,0%,6%
Fc1ccc(-c2nn3c(OCC(F)(F)F)cccc3c2-c2ccncc2)cc1 [GW514784],0%,0%,10%,0%,67%,0%,0%,0%,5%,0%,6%,31%,0%,0%,0%,0%,22%,0%,0%,19%
Cc1c2ccc(N(C)c3ccnc(Nc4cccc(S(N)(=O)=O)c4)n3)cc2nn1Cc1ccccc1.Cl.Cl [GW787226],21%,0%,0%,0%,0%,91.7%,23%,0%,0%,0%,76%,30%,0%,34%,0%,0%,2%,58%,25%,0%
NS(=O)(=O)c1cccc(-c2ccc3nccc(-c4cccc(S(N)(=O)=O)c4)c3c2)c1 [GW867253],26%,0%,0%,52%,64%,20%,37%,29%,27%,0%,0%,17%,0%,0%,0%,0%,0%,6%,0%,12%
O=c1cc(N2CCOCC2)nc2n(Cc3cccc(F)c3)ccn12 [GSK2297430],1%,0%,0%,11%,4%,0%,0%,0%,9%,0%,34%,4%,0%,9%,3%,5%,0%,0%,0%,0%
CSc1ccc(-c2cc3ncnc(SCC(=O)O)c3s2)cc1,0%,2%,0%,0%,0%,33%,55%,52%,33%,22%,0%,0%,0%,2%,6%,0%,0%,11%,0%,28%
O=C(NCCNc1ccnc(Nc2ccc(F)cc2)n1)Nc1ccccc1F [GSK1379880],0%,0%,2%,0%,0%,0%,0%,0%,19%,0%,33%,0%,0%,0%,0%,0%,0%,0%,0%,15%
[2H]C([2H])(c1cccc(C(F)(F)F)c1C)n1ccn2c(=O)nc(N3CCOCC3)cc12 [GSK2336394],0%,0%,9%,0%,0%,0%,0%,0%,9%,0%,27%,6%,8%,0%,10%,16%,13%,0%,2%,16%
C[C@@H](Oc1cc(-n2cnc3ccc(NC(=O)NC(C)(C)C)cc32)sc1C(N)=O)c1ccccc1Cl [GSK346294],0%,0%,18%,21%,1%,0%,9%,0%,26%,0%,35%,0%,0%,0%,0%,0%,23%,0%,0%,15%
Cl.Nc1ncnc2occ(-c3ccc(NC(=O)Nc4cc(C(F)(F)F)ccc4F)cc3)c12 [SB-707548],0%,0%,68%,8%,0%,71%,63%,50%,77%,99.2%,85%,15%,5%,5%,86%,35%,63%,0%,23%,35%
